Compound activity from PubChem BioAssay.
This is a sample that favours compounds with a hit; in the whole collection about 1.9% have one here.
Vif imaging: blocks HIV Vif function. 340,000 compounds, 0.35% hits. inhibition, % at 7.49 µM. AID 602346. HEK293T cells, Vif self-association by quenched fluorescence, imaging, 24 h; in the data active means inhibition above about 50%, passing the limit was not always enough
CaV13 ICDI inh: Primary screen for inhibitors of IQ motif and Ca2+-dependent inactivation inhibitor domain binding in CACNA1D, Förster resonance energy transfer in living cells, …; HEK cells, CFP/YFP FRET ICDI-IQ, plate reader, 10 min; percent FRET-ratio fall versus neutral wells; inhibition, % at 12.3 µM; 340,000 compounds, 0.098% hits; AID 743397;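 active means mean replicate inhibition of at least 30% and at least 1% of replicates passing that level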
ATG4B inhibitor: inhibitors of human ATG4B cysteine protease. ATG4B cleavage of LC3-PLA2, NBD-HPC fluorescence, 1 h. Q9Y4P1. 340,000 compounds, 0.51% hits. inhibition, % at 8.33 µM; in the data active means inhibition above about 40%
Pemphigus Ab inh: blocks pemphigus antibody binding to human desmoglein-3 | P32926 | DSG3-coupled beads, scFv-anti-DSG3-GFP binding, flow cytometry; stronger effect = lower value | binding (percent of control), % at 10 µM | 310,000 compounds, 0.48% hits;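 active means binding more than 3 SD below its plate's average and above zero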
Target sequence (P32926 whole entry, looked up): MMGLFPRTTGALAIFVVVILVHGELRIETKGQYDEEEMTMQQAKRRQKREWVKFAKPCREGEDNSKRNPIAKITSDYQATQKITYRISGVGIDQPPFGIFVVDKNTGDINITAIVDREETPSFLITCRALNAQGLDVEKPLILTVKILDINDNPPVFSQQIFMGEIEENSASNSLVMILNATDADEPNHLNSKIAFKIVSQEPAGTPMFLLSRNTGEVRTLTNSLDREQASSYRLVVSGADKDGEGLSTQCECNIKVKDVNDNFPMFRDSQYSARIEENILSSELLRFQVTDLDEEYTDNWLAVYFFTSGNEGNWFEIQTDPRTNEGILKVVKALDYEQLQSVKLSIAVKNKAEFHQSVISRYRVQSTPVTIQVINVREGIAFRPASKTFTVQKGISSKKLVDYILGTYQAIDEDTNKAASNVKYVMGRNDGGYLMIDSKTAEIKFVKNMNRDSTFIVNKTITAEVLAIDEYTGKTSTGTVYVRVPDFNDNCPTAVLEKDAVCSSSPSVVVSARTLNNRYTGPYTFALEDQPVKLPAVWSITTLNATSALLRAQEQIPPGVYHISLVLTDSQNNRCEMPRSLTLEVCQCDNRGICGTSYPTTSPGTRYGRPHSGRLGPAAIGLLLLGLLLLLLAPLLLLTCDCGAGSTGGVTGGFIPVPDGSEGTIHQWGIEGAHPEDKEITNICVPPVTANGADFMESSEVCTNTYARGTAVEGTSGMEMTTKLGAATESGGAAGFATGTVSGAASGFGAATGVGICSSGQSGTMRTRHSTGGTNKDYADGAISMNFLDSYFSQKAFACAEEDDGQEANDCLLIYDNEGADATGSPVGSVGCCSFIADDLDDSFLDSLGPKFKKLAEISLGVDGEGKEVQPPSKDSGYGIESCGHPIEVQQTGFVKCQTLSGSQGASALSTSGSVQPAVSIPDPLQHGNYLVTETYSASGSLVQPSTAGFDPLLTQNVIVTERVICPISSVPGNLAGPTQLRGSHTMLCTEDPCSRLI
NSD2 inh: inhibitors of human histone methyltransferase NSD2 | inhibition, % at 12.5 µM | NSD2 peptide methylation, AlphaScreen, 120 min | 310,000 compounds, 0.54% hits | O96028 | AID 743445
N-glyco inh: N-linked glycosylation inhibition; AID 588692; reporter increase, % at 12.5 µM; 360,000 compounds, 0.23% hits; D54 ERlucT glycosylation luciferase reporter, 24 h; percent of 100 nM tunicamycin response;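 active means mean luciferase reporter signal, scaled so untreated is 0 and the glycosylation-blocking control 100, at or above a set limit in every replicate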;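 further: luciferase carries N-glycosylation sites so blocking glycosylation raises the light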
ATG4B conf: confirmation of human ATG4B inhibitors. shares compounds with ATG4B inhibitor. ATG4B protease fluorescent substrate cleavage assay. inhibition, % at 8.33 µM. 320 compounds, 92% hits. AID 504757; in the data active means inhibition above about 39%
PLA2 counter: inhibits human PLA2, flagging false ATG4B inhibitors; 1,600 compounds, 66% hits; purified PLA2, NBD-C6-HPC fluorescence, 45 min; shares compounds with ATG4B inhibitor; inhibition, % at 8.33 µM; AID 588402
Each line names hits and unclear results; the compound was inactive in the other large screens (follow-up assays come after a bar, where shown). Unless noted, no stated cut-off is given here; in the data, active means inhibition above about 50%; inactive means the rest.

Cc1ccc(-c2csc(NC(=O)c3ccccc3F)c2C(=O)O)cc1	ATG4B inhibitor 55 | PLA2 counter 58
COc1ccc(N(CC(=O)Nc2ccccc2C(=O)O)S(=O)(=O)c2ccc(C)c([N+](=O)[O-])c2)cc1	ATG4B inhibitor 59 | PLA2 counter 62
COc1cc(/C=C/C2=NNC(=O)CC2)cc(OC)c1OC	none (no result: NSD2 inh)
Cc1nn(-c2ccccc2)cc1C(c1c(N)[nH]c(=S)[nH]c1=O)c1c(N)[nH]c(=S)[nH]c1=O	ATG4B inhibitor 46 | PLA2 counter inactive
COc1ccc(C)cc1NC(=O)CSc1nnc(COc2ccc(Cl)cc2)n1Cc1ccco1	none
O=[N+]([O-])c1cc(S(=O)(=O)C(F)(F)F)ccc1Sc1nc2ccccc2s1	none (no result: CaV13 ICDI inh, NSD2 inh)
Oc1ccc2c(c1)OCC1(O)Cc3cc(O)c(O)cc3C21 (stereo not drawn)	none (no result: CaV13 ICDI inh, NSD2 inh)
CCC12CN3CC(CC)(CN(C1)C3c1ccccc1Cl)C2O (stereo not drawn)	none
Cc1cc(=O)[nH]c(SCC(=O)Nc2cccc3ccccc23)c1C#N	none
Cc1ccc(C)c(OCc2cc(C(=O)N3CCc4sccc4C3)no2)c1	ATG4B inhibitor 46 | PLA2 counter 81
Cc1cc2c(cc1S(=O)(=O)N1CCN(c3ccccc3)CC1)OCC(=O)N2	Vif imaging inconclusive (no result: NSD2 inh)
NC(=O)C1CCCCc2c1[nH]c1ccc(Cl)cc21 (stereo not drawn)	ATG4B inhibitor 56 | PLA2 counter 51
O=C(Nc1cc(-c2ccccc2)sc1C(=O)O)c1cccc(F)c1	ATG4B inhibitor 93 | PLA2 counter 91
C[C@@]12CCC=C[C@H]1[C@H](c1ccc3ccccc3c1Br)N(Cc1ccccc1)C2=O	ATG4B inhibitor 50 (no result: NSD2 inh) | PLA2 counter 76
Cc1cc(Nc2ccc(Cl)cc2)n(-c2cccc(Cl)c2)n1	ATG4B inhibitor 41 | PLA2 counter 63
O=C1Nc2ccc(Cl)cc2C12OCCCO2	none
COC(=O)c1c(/N=C/N(C)C)sc2c1CCN(c1ncc(C(F)(F)F)cc1Cl)C2	none (no result: CaV13 ICDI inh)
COc1ccc(C(=O)Nc2ccc3[nH]ccc3c2)cc1	none
C/C(=N\NC(=O)c1ccc(OC2CCCC2)cc1)c1ccc(O)cc1	ATG4B inhibitor 41 (no result: Pemphigus Ab inh) | PLA2 counter inactive
O=C(NC1CCCCC1)c1cc2nc(-c3ccco3)cc(C(F)(F)F)n2n1	none (no result: CaV13 ICDI inh, NSD2 inh)
Cc1ccc(NC(=S)N2CCC(NC(=O)c3ccccc3)CC2)cc1	none
COc1ccccc1NS(=O)(=O)c1cccc(-n2c(O)c(C=Nc3ccccc3C(=O)O)c3ccccc3c2=O)c1	ATG4B inhibitor 51 (no result: NSD2 inh) | PLA2 counter 74
O=C(Cc1ccccc1)Nc1ccc(C(=O)NCC2COc3ccccc3O2)cc1 (stereo not drawn)	none
Cc1ccccc1Oc1nc2c(C)cccn2c(=O)c1/C=C(\C#N)C(=O)Nc1c(C)n(C)n(-c2ccccc2)c1=O	Vif imaging 124, ATG4B inhibitor 53 | PLA2 counter 66
O=C(/C=C/c1ccccc1)c1ccc2c(c1)OCO2	none (no result: Pemphigus Ab inh)
COC(=O)/C=C1\SC(=Nc2ccc(Cl)c(Cl)c2)NC1=O	ATG4B inhibitor 79 | ATG4B conf 79 | PLA2 counter inactive
COc1ccccc1NC(=O)CCNS(=O)(=O)c1ccc2[nH]c(=O)oc2c1	none
COc1ccc2c(c1OC)C(=O)OC2Nc1nc(-c2cccc([N+](=O)[O-])c2)cs1 (stereo not drawn)	ATG4B inhibitor 52 | PLA2 counter 71
CCSC(=Nc1ccccc1)Nc1ccccc1	none
O=C1C2C3C=CC(C3)C2C(=O)N1/N=C/c1cn(Cc2ccccc2)c2ccccc12 (stereo not drawn)	ATG4B inhibitor 48 | PLA2 counter 57
CCOC(=O)c1c(C)nc2sc(C(N)=O)c(N)c2c1-c1ccc(OC)cc1	ATG4B inhibitor 65 | PLA2 counter 74
COc1ccc(CNc2ccc(-c3ccccc3OC)nn2)cc1	Vif imaging inconclusive, ATG4B inhibitor 48 (no result: Pemphigus Ab inh, NSD2 inh) | PLA2 counter inactive
COc1cc(/C=N/NC(=O)c2ccncc2)c([N+](=O)[O-])cc1OC	none
O=C(Nc1ccc(Cl)cc1)NC1CCCCC1Cc1ccco1 (stereo not drawn)	ATG4B inhibitor 70 (no result: CaV13 ICDI inh, Pemphigus Ab inh) | PLA2 counter 80
Cc1ccc(S(=O)(=O)N(CC(O)CN2CCCC2)c2ccccc2)cc1 (stereo not drawn)	none
N#CC1(NC(=O)COC(=O)C2=COCCO2)CCCCC1	none
S=C(NCc1ccccc1)NC1CCCc2ccccc21 (stereo not drawn)	ATG4B inhibitor 78 | PLA2 counter 78
Cc1cccc(NC(=O)COC(=O)c2n[nH]c3ccccc23)c1C	ATG4B inhibitor 45 | PLA2 counter 52
COc1ccc(CNc2nc3nc(C)c(Cl)c(=O)n3[nH]2)cc1OC	none (no result: Pemphigus Ab inh)
O=C(c1ccco1)N1CCN(c2nc(C3CC3)nc3sc4c(c23)CCCC4)CC1	ATG4B inhibitor 93 (no result: CaV13 ICDI inh, NSD2 inh) | PLA2 counter 91
c1c2c(cc3sc(N4CCOCC4)nc13)OCO2	none (no result: Pemphigus Ab inh)
Cc1ccccc1CN(CC(=O)Nc1cccc([N+](=O)[O-])c1)S(=O)(=O)c1ccc(Cl)cc1	ATG4B inhibitor 64 (no result: CaV13 ICDI inh) | PLA2 counter 77
CCc1ccccc1N1C(=O)CN(Cc2cc(OC)c(OC)c(OC)c2)C1=S	none
Cc1sc(NC(=O)c2ccccc2)c(C(=O)c2ccccc2)c1C	ATG4B inhibitor 50 | ATG4B conf 73 | PLA2 counter inactive
O=S(=O)(Nc1cc2nc3ccccc3nc2n1Cc1ccccc1)c1ccc(Cl)cc1	ATG4B inhibitor 45 (no result: Vif imaging) | PLA2 counter inactive
COc1cccc(/C=C/C(=O)OCC(=O)NCC2CCCO2)c1 (stereo not drawn)	none
Cc1noc(C)c1CSc1nc2ccccc2c(=O)n1-c1ccccc1	ATG4B inhibitor 54 (no result: Pemphigus Ab inh)
N#CCn1c2ccccc2c2nc3ccccc3nc21	none
O=C1N=C(N2CCN(Cc3ccccc3)CC2)S/C1=C/c1cccs1	none
CCOC(=O)N1CCN(C(=O)CSCC(=O)Nc2nc(-c3ccc(-c4ccccc4)cc3)cs2)CC1	none (no result: NSD2 inh)
CCOC(=O)c1ccc(N=C2SC(C(=O)Nc3ccc(C(=O)O)cc3)CC(=O)N2Cc2cccs2)cc1 (stereo not drawn)	ATG4B inhibitor 55 | PLA2 counter 55
